This is a sample that favours compounds with a hit; in the whole collection about 2.1% have one here.
ARNT-TACC3 inh = ARNT/TACC3 interaction disruption; inhibition, % at 9.99 µM; 0.66% of 390,000 active; Q9Y6A5; AID 623870; AlphaScreen His-ARNT PAS-B/GST-TACC3 binding, luminescence; TACC3 fragment carries E629A point mutation;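 active = mean inhibition of replicates at least 50% and at least half of replicates each reaching 50%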
PvdQ inh = P. aeruginosa PvdQ acylase inhibition; purified PvdQ acylase, fluorescence plate reader; inhibition, % at 10 µM; 0.063% of 340,000 active; in the data active = inhibition above about 30%, passing the limit was not always enough
ERAP1 HTS inh = inhibitors of human ERAP1 aminopeptidase; recombinant ERAP1, Leu-AMC fluorescence, 60 min; inhibition, % at 10.7 µM; 0.15% of 340,000 active; AID 652197;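 active = mean replicate inhibition of at least 30%, or all replicates individually reaching that 30% level; inactive = mean below 30% and not every replicate reaching it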
Target sequence (Q9NZ08 whole entry, looked up): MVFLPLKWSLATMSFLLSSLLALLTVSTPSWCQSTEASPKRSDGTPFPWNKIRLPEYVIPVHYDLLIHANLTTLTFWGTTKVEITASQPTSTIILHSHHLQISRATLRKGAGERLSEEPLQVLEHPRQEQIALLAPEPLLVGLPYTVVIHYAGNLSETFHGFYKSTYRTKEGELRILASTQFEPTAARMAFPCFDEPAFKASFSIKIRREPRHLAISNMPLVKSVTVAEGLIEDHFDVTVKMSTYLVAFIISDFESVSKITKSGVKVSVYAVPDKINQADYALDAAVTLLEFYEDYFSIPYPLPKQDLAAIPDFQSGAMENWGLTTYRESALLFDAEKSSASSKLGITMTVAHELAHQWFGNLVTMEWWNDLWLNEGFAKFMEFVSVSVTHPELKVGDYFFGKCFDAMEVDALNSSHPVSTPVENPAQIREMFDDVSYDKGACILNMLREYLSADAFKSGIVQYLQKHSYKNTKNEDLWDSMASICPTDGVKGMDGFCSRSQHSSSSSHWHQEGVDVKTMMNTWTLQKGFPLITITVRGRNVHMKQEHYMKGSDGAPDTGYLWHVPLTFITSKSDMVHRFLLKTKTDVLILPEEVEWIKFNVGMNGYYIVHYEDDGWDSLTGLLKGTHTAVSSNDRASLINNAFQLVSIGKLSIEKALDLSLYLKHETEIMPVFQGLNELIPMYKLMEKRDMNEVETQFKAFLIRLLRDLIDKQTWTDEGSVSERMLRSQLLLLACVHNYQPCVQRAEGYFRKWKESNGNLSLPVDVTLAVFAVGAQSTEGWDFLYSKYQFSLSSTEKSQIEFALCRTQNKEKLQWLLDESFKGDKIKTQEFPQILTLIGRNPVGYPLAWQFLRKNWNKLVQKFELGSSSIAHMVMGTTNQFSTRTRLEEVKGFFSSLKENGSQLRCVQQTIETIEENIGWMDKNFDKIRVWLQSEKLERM
F508del corr = correctors of CFTR F508del function in bronchial epithelial cells; CFBE cells, YFP halide quenching; stimulated with forskolin plus potentiator P3; % fluorescence drop versus neutral controls; activity (quench increase), % at 7.58 µM; 0.36% of 350,000 active;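 active = mean added fluorescence quench of at least 8% versus neutral control, with both replicates also reaching 8%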;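 also: cells transiently co-express mutant CFTR-F508del with the halide-sensitive YFP; corrector assay measuring rescue of mutant channel to the surface after 24 h compound exposure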
Ecoli rRNA inh = inhibits bacterial ribosomal RNA function over humanized ribosomes; E. coli WT GFP vs humanized-ribosome RFP mutants, fluorescence, 24 h; hits give low values; DMSO median 0, no signal -100; AID 720706; GFP signal change (wild-type ribosome), % (no concentration beside the values); 1.6% of 350,000 active;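 active = significant combined selectivity score with lowered wild-type GFP, culture density cut under 30%, mutant RFP and density less affected; inactive = any of these conditions unmet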
Large screens that a line does not name were inactive.

CCNC1=C(Cl)C(=O)c2ccccc2C1=O	none (no result: ERAP1 HTS inh, F508del corr, Ecoli rRNA inh)
O=C(CN1C(=O)/C(=C/c2ccc(F)cc2)SC1=S)N1CCN(CCc2ccccn2)CC1	Ecoli rRNA inh -30
CC(=O)n1c2c(c3ccccc31)OC(N)=C(C#N)C2c1ccc(C(C)C)cc1 (stereo not given)	Ecoli rRNA inh -14.9
COc1cc(NCc2ccccc2)c2ncn(C(C)C)c2c1	none
COc1ccc(-c2nc3ccccc3n2Cc2ccc(C)cc2)cc1	none (no result: ARNT-TACC3 inh, ERAP1 HTS inh, F508del corr, Ecoli rRNA inh)
Cc1cc(=O)oc2c3c(cc(OCC(=O)N4CCC[C@H]4C(=O)O)c12)OC(C)(C)CC3	ARNT-TACC3 inh 32.4 (no result: Ecoli rRNA inh)
C[C@H](CO)N1C[C@H](C)[C@@H](CN(C)S(=O)(=O)c2ccccc2F)OCc2ccccc2-c2ccccc2C1=O	none (no result: ARNT-TACC3 inh, PvdQ inh, ERAP1 HTS inh, F508del corr)
COc1cccc(C(=O)NCCN2C(=O)S/C(=C/c3cccs3)C2=O)c1OC	Ecoli rRNA inh -39
CCCCCCCCCCCCCCCC[n+]1ccc(C(N)=O)cc1	none (no result: ERAP1 HTS inh, F508del corr, Ecoli rRNA inh)
CC1=C(C(=O)OCC(Br)(Br)Br)C(c2cccc([N+](=O)[O-])c2)NC(=O)N1CCCC(=O)O (stereo not given)	Ecoli rRNA inh -20 (no result: ARNT-TACC3 inh)
Oc1ccc(Br)cc1-c1ccnn1-c1ccccc1	Ecoli rRNA inh -39
COc1ccc(C(=O)c2cc([N+](=O)[O-])ccc2N2CCN(C)CC2)cc1	F508del corr 16
CN(C)NC(=S)Nc1ccc2nc(-c3ccccn3)c(-c3ccccn3)nc2c1	ARNT-TACC3 inh 73 (no result: ERAP1 HTS inh, F508del corr, Ecoli rRNA inh)
O=C(NCc1cccs1)c1cc(-c2ccccc2)nn1CC1CC(c2cccc([N+](=O)[O-])c2)=NO1 (stereo not given)	F508del corr 8.6
COc1ccc(C)cc1-n1c(=O)c2ccccc2c2ccccc2c1=O	Ecoli rRNA inh -26
C[C@H](CO)N1C[C@H](C)[C@H](CN(C)S(=O)(=O)c2cccs2)Oc2ccc(NC(=O)CCCCCC(=O)Nc3ccccc3N)cc2CC1=O	none (no result: PvdQ inh, ERAP1 HTS inh)
Cc1ccc(NC(=O)COc2ccccc2C#N)cc1S(=O)(=O)N1CCCCCC1	Ecoli rRNA inh -25
COc1ccc2c3c([nH]c2c1)[C@@H](CO)N(C(C)=O)CC31CCN(S(=O)(=O)c2cccs2)CC1	none (no result: ARNT-TACC3 inh, PvdQ inh)
CNC(=S)N(CCc1c(C)[nH]c2ccc(F)cc12)Cc1ccco1	none
O=C1CCC(CCc2nc3ccccc3[nH]2)(c2ccccc2)C(=O)N1 (stereo not given)	F508del corr 11
COc1ccc(CCNC(=O)c2ccc(Cl)c(S(=O)(=O)N3CCCC3)c2)cc1	Ecoli rRNA inh -29
Cc1cc(C2(c3ccc(O)c(C)c3)C(=O)N(C)c3ccc(Br)cc32)ccc1O	Ecoli rRNA inh -40 (no result: F508del corr)
COc1cccc(NC(=O)CSc2nc3c(sc4ccccc43)c(=O)n2CCCN2CCCC2)c1	none
CCCC#Cc1ccc2c(c1)O[C@H](CN(C)C(=O)NC(C)C)[C@@H](C)CN([C@H](C)CO)S2(=O)=O	none (no result: PvdQ inh)
COC(=O)C1=NN(C(=O)c2ccc(Br)cc2)C(O)(C(C)(C)C)C1 (stereo not given)	Ecoli rRNA inh -24
O=C(Nc1ccno1)Nc1ccc(Cl)cc1Cl	Ecoli rRNA inh -30
Cc1ccc(-c2[nH]c(-c3ccc(C(=O)O)cc3)nc2-c2ccccc2)cc1	none (no result: F508del corr)
C/C=C/c1ccc2c(c1)O[C@@H](CN(C)C(=O)c1ccccc1F)[C@@H](C)CN([C@H](C)CO)S2(=O)=O	none (no result: PvdQ inh)
C[C@H]1CN([C@@H](C)CO)C(=O)Cc2cc(NS(=O)(=O)c3ccc(Cl)cc3)ccc2O[C@H]1CN(C)C(=O)Nc1ccc(C(F)(F)F)cc1	none (no result: PvdQ inh)
COc1cc(OC)c(N(C)S(=O)(=O)c2cccc(C(=O)NC3=NCCS3)c2)cc1Cl	Ecoli rRNA inh -23.4
CO[C@@H]1CN(C)C(=O)c2cc(NC(=O)C3CCOCC3)ccc2OC[C@H](C)N(C(=O)c2ccccc2)C[C@H]1C	none (no result: ARNT-TACC3 inh, PvdQ inh, ERAP1 HTS inh)
COc1ccc(-n2cc(-c3ccccc3)[n+]3c2CCCCC3)cc1	Ecoli rRNA inh -30.1
COc1ccc(CNC(=O)N(C)C[C@H]2OCc3ccccc3-c3ccccc3C(=O)N([C@H](C)CO)C[C@@H]2C)cc1	none (no result: PvdQ inh)
CCCNC(=O)C[C@@H]1C[C@@H]2c3cc(NS(C)(=O)=O)ccc3O[C@@H]2[C@H](CO)O1	none (no result: PvdQ inh)
COC(=O)c1cn(C[C@@H](Cc2ccccc2)NC(=O)Nc2ccccc2)nn1	none (no result: ARNT-TACC3 inh, PvdQ inh, Ecoli rRNA inh)
COc1ccc(-c2cn(CC[C@@H]3CC[C@@H](N)[C@H](CO)O3)nn2)cc1	none (no result: PvdQ inh)
COc1cccc(C2=CC(c3ccccc3)n3nnnc3N2)c1 (stereo not given)	F508del corr 15
Cc1ccccc1S(=O)(=O)N1CC(=O)N2[C@H](CO)[C@H](c3ccc(C#Cc4ccccc4)cc3)[C@@H]2C1	none (no result: ARNT-TACC3 inh, PvdQ inh)
CCOc1ccccc1NC(=O)CC1SC(=N)N(c2ccccc2)C1=O (stereo not given)	F508del corr 15 (no result: ARNT-TACC3 inh, PvdQ inh)
COc1cccc(/C=N/Nc2nnc(C)n2N)c1O	ARNT-TACC3 inh 58
Cc1ccc2c(c1)C(c1ccc(O)cc1)(c1ccc(O)cc1)C(=O)N2C	none
CN1C(=O)c2cc(NC(=O)Cc3ccccc3)ccc2OC[C@@H]2O[C@H](CC(=O)NC3CCC3)CC[C@H]21	none (no result: PvdQ inh)
Cc1nc(Cl)cc(N/N=C/c2ccc(O)cc2O)n1	ARNT-TACC3 inh 27
COC(=O)c1cn(NC(=O)C2CCC(C)CC2)c(=O)c2ccccc12 (stereo not given)	none (no result: ERAP1 HTS inh, F508del corr, Ecoli rRNA inh)
O=[N+]([O-])c1cc(F)c2cccnc2c1O	ARNT-TACC3 inh 70.5
O=[N+]([O-])c1ccc(Cl)c2cccnc12	none
FC(F)(F)c1cccc(NC(=S)Nc2cccc(NC(=S)Nc3cccc(C(F)(F)F)c3)n2)c1	Ecoli rRNA inh -46
O=C(NCc1cccnc1)C(=O)Nc1nc(C23CC4CC(CC(C4)C2)C3)cs1	Ecoli rRNA inh -27 (no result: ERAP1 HTS inh)
O=C(NCCCn1ccnc1)C(=O)NCC1OCCN1S(=O)(=O)c1ccc2c(c1)OCCO2 (stereo not given)	ARNT-TACC3 inh 64
Cc1ccc(-c2ccc3c(c2)O[C@@H](CN(C)Cc2ccccn2)[C@H](C)CN([C@H](C)CO)S3(=O)=O)cc1	F508del corr 16 (no result: PvdQ inh)
Cc1noc(C)c1S(=O)(=O)Nc1cccc2c1O[C@H](CN(C)S(=O)(=O)c1ccc(F)cc1)[C@H](C)CN([C@@H](C)CO)C2=O	none (no result: PvdQ inh)
N#C[C@@H]1[C@H](c2ccccc2C2=CCCCC2)[C@@H](CO)N1C(=O)Cc1ccncc1	none (no result: ARNT-TACC3 inh, PvdQ inh)
CC1CCN(CCCn2c(SCC(=O)Nc3ccccc3Cl)nc3ccccc3c2=O)CC1	Ecoli rRNA inh -33
O=C1CN(S(=O)(=O)c2ccccc2)c2ccccc2N1	none
O=C(CC(F)(F)F)N1C[C@@H]2[C@H](c3ccccc31)[C@@H](CO)N2C(=O)Cc1cccnc1	none (no result: PvdQ inh)
CCOC(=O)N/N=C/c1ccccc1OCc1ccc(Cl)cc1	Ecoli rRNA inh -25 (no result: F508del corr)

Source: PubChem
